The entries come from a sample that favours hits as a whole.
mHTT-CaM PPI inh: mHTT-calmodulin interaction abrogation; P42858; AlphaScreen His-mHTT/GST-CaM binding, luminescence; inhibition, % at 15 µM; 190,000 tested, 3.6% active;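 also: 0% = both proteins with DMSO and 100% = one protein alone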
Pf apPOL inh: Pf-apPOL DNA polymerase inhibition; 210,000 tested, 0.25% active; inhibition, % at 10 µM; Recombinant Pf-apPOL, molecular beacon fluorescence, 1.5 h
The depositor's hits bear a star; i = inactive; · = no result shown; + = active, no number; ! = a repeat was not active. Rule as the data show it: active = inhibition above about 50%; inactive = the rest.

SMILES | mHTT-CaM PPI inh | Pf apPOL inh
CCCCOc1ccc(-c2csc(N)n2)cc1[N+](=O)[O-] | 22 | 3
CC(=O)Nc1ccc(Nc2cc(C(C)C)c(O)c(C(C)C)c2)cc1 | 74* | 3
Cc1cccc(C(=O)Nc2nccn(-c3cc(C)cc(C)c3)c2=O)c1 | 6 | -3
c1cc(Nc2cccc3nccnc23)c2nccnc2c1 | 22 | -13
Clc1ccc(CN2CCc3nc(N4CCN(c5ccccc5)CC4)ncc3C2)cc1 | 41 | 3
Cc1ccc(-c2csc(Nc3ccccc3)n2)cc1 | 61* | 0
O=C(CCCOc1ccccc1)Nc1ccc(S(=O)(=O)Nc2nccs2)cc1 | 22 | -112
COc1cc(/C=C2\C(=O)Nc3ccc(Br)cc32)cc([N+](=O)[O-])c1O | 96* | 0
Cc1cc(/C=C2\NC(=O)N(Cc3ccc(Cl)cc3)C2=O)c(C)n1-c1ccc(C#N)cc1 | 51* | -4
COCCn1cc2c3c(cccc31)CN(C(=O)CCCc1ccccc1)CC2 | 91* | -4
COc1ccc(NCN2C(=O)C3C4c5ccccc5C(c5ccccc54)C3C2=O)cc1 (stereo unspecified) | 27 | 5
NC(=O)CC12CC3CC(C1)CC(c1ccccc1)(C3)C2 | 4 | -9
CC(=O)Nc1ccc(S(=O)(=O)Nc2ccc3c(c2)oc2ccccc23)cc1 | 45 | -6
CCC1=NN(C(=O)c2ccc(Cl)cc2)C(O)(c2ccc(Br)cc2)C1 (stereo unspecified) | 85* | -12
COc1ccc(C(=O)NC(c2ccc(OC)c(OC)c2)c2cc(Cl)c3cccnc3c2O)cc1 (stereo unspecified) | 72* | 2
CCC(=O)Nc1nc(-c2ccc(F)cc2)cs1 | -6 | -6
CC1CCCC(Nc2ccc(N3C(=O)CCC3=O)cc2[N+](=O)[O-])C1C (stereo unspecified) | 42 | -16
O=C(NCc1ccccc1C(F)(F)F)c1cc2c(s1)CN(C1CC1)C2 | -2 | -6
O=C(CN1CCN(c2cccc(Cl)c2)C1=O)NCCc1cccs1 | -12 | -14
c1ccc(Cc2nc(N3CCOCC3)c3c4c(sc3n2)CCCC4)cc1 | -34 | 0
CC1=NOC(=O)/C1=C/c1ccc(OCc2cccc(F)c2)c(Br)c1 | 31 | -2
CC(=O)Nc1ccc2c(c1)C1C=CCC1C(c1ccccc1[N+](=O)[O-])N2 (stereo unspecified) | 65* | 6
C#CC(O)(c1ccc(OC)cc1OC)c1ccc(OC)cc1OC | 40 | -3
O=S(=O)(NCCSCc1ccc(Cl)c(Cl)c1)c1ccc2c(c1)OCCO2 | 51* | -6
CCOc1cccc(CN2CCc3nc(Nc4ccc5c(c4)OCO5)ncc3C2)c1 | 30 | 0
SMILES | mHTT-CaM PPI inh | Pf apPOL inh
CCn1cnnc1C1CCCN(Cc2ccc(C)o2)C1 (stereo unspecified) | -5 | -2
COc1cc(/C=N/O)c([N+](=O)[O-])cc1OC | i | ·
CCc1ccc(N2CCN(C(=O)c3ccccc3Cl)C(C)C2=O)cc1 (stereo unspecified) | -5 | 4
COc1ccc(NS(=O)(=O)c2ccc3[nH]c(=O)sc3c2)cc1 | -5 | -1
CCc1noc(C2CCCCN2Cc2ccccc2F)n1 (stereo unspecified) | -38 | 5
O=C(c1ccc(F)cc1)N1CCCC2(CC(c3cccnc3)=CO2)C1 (stereo unspecified) | 28 | 0
O=C(Nc1ccc(Br)cc1)N1CCCC1c1ccc(F)cc1 (stereo unspecified) | -8 | -3
CC1C(=O)N(Cc2cn(CCC3OCCO3)nn2)CCS(=O)(=O)N1Cc1ccc(-c2cccc(CO)c2)cc1 (stereo unspecified) | 15 | -5
CCN(CC)c1ccc(NC(=O)COc2ccccc2OC)cc1 | 56* | -3
O=C(Cn1cnc2c(oc3ccccc32)c1=O)Nc1cc(F)ccc1F | -1 | -3
COc1ccc(C)cc1NCc1ccccc1[N+](=O)[O-] | 77* | -2
OCCNCCOc1ccc(Br)cc1 | -3 | -5
CC(O)CNc1c([N+](=O)[O-])c(=O)n(C)c2ccccc12 (stereo unspecified) | -1 | 70*
O=C(O)c1ccccc1Sc1c(C(=O)O)cc([N+](=O)[O-])cc1[N+](=O)[O-] | · | 3
Cc1ccc(-c2ncc(C(=O)Nc3ccc(Cl)cc3)c(-c3ccncc3)n2)cc1 | 27 | 65*
Clc1ccc(C2CC(c3ccccc3)Nc3ncnn32)cc1 (stereo unspecified) | 11 | -4
NCCc1c(-c2cccs2)[nH]c2ccccc12 | 88* | -6
CCOc1cccc(C2CC(c3ccccc3)=NC3(CCN(C(C)=O)CC3)N2)c1O (stereo unspecified) | 21 | 6
CCN(C(=O)c1cc2cc(OC)ccc2oc1=O)C1CCCCC1 | -2 | -8
CN(CC(=O)NC1CCCCCC1)S(=O)(=O)c1ccc2[nH]c3c(c2c1)CCCC3 | 59* | -1
CC1(C(=O)NCc2ccc(F)cc2)CCCN(S(=O)(=O)c2ccc3c(c2)CCCC3)C1 (stereo unspecified) | 65* | -6
COc1ccccc1NC(=O)c1c(NCc2cccnc2)sc2c1CCCCC2 | 80* | -19
N#CC1=C(O)NC(=O)C([n+]2ccccc2)C1c1ccccc1I (stereo unspecified) | 34 | 7
O=[N+]([O-])c1cccc(C=Nc2cccc(O)c2)c1O | 74* | -3
O=S1(=O)N=C(N/N=C/c2ccccn2)c2ccccc21 | + | ·
SMILES | mHTT-CaM PPI inh | Pf apPOL inh
O=C1C(NS(=O)(=O)c2ccccc2)=CC(=NS(=O)(=O)c2ccc(F)cc2)c2ccccc21 | 5 | -5
O=C(Nc1cccc(Cl)c1F)N1CCc2c(nc[nH]c2=O)C1 | 0 | -5
CCc1ccc(NC(=O)C(=O)NC2CC2)cc1 | 0 | -8
CC(C)C(=O)Nc1c2c(nn1-c1ccc(Oc3ccccc3)cc1)CSC2 | 65* | 5
CSc1ccc(C(=O)O)s1 | 2 | 88*
COc1ccc([N+](=O)[O-])cc1-c1ccc(/C=C(\C#N)c2nn(-c3ccccc3)c(N)c2C#N)o1 | 15 | 4
CC(C)(C)C1CC(O)CN(C(C)(C)C)C1 (stereo unspecified) | -6 | -3
O=C(CSc1nnc(-c2ccco2)c(-c2ccco2)n1)c1ccc(Cl)cc1 | 61* | -6
COc1cccc(NC(=O)c2cccc(NC(=O)CCC(=O)O)c2)c1 | -2 | 1
COc1ccc(-c2n[nH]c3c2C(c2ccc(OC)c(OC)c2)N(c2ccccc2)C3=O)cc1 (stereo unspecified) | 19 | -4
COc1cccc(N2C(=O)C(=Cc3ccc(O)c(O)c3)SC2=S)c1 | 98* | -60
COc1ccc(-c2csc(/C(C#N)=C/Nc3ccc([N+](=O)[O-])cc3)n2)cc1OC | -2 | -7
Cc1ccc(CNC(=O)N2CCCC2c2ccc(Cl)cc2)cc1 (stereo unspecified) | -4 | -1
Cc1cc(Br)ccc1N=Cc1ccc(-c2ccccc2)cc1 | · | 0
CC(=O)NC(c1ccc(C)cc1)c1cc(Cl)c2cccnc2c1O (stereo unspecified) | 100*! | 2
O=[N+]([O-])c1cccc(Nc2nc(-c3ccccn3)cs2)c1 | 48 | -3
COCCN1C(=O)CCC2(CNC(=O)c3ccsc3)CCCC12 (stereo unspecified) | -15 | -5
COc1ccc(C(=O)ON=C2C=CC(=O)C=C2)cc1 | 53* | -3
CC(C)(C)C(=O)N1CCC2(CC1)CC(=O)c1ccccc1O2 | -4 | -2

Screens deposited in PubChem by University of Kansas High Throughput Screening Laboratory.
